From PubChem BioAssay (NCI) come the findings set out here.

Test systems include DU-145 prostate; K-562 leukemia; MALME-3M melanoma; MDA-MB-231 breast; RXF 393 renal; SF-268 CNS; SF-295 CNS; SF-539 CNS; UACC-257 melanoma; M14 melanoma.
What all share (experiment): NCI-60 one-dose screen, 48 h (100 = growth as untreated, 0 = no growth, -100 = all killed)
Common to all, as to details: 10 µM unless noted

The panel holds about 83,000 compounds, 20% with a hit somewhere; the sample as a whole holds those more often.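 Growth was measured after 48 h exposure to one concentration of compound in 96-well plates. Values under 10 count as active.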 A number with no mark means an inactive call. Activity calls are given as the source filed them.

As for `COc1cccc(-c2cc(C(=O)Nc3ccc(/C=C/c4ccc(OC5CCN(C)CC5)cc4)cc3)ccc2OC)c1`, the growth was -64.9% (active) in the experiment on DU-145 prostate; -47.9% (active) in the experiment on K-562 leukemia; 51.3% in the experiment with MALME-3M melanoma; -60.5% (active) with MDA-MB-231 breast; 28.9% in the experiment with RXF 393 renal; -30.8% (active) in the experiment on SF-268 CNS. Moreover, the growth in the experiment on SF-295 CNS was -63% (active); in the experiment with SF-539 CNS it was 8.18% (active); with UACC-257 melanoma it was 83.7%; with M14 melanoma, -21.8% (active).

For the compound `COc1cc(/C(C)=C(\c2ccc(Cl)cc2)c2ccc(OCCN3CCCC3)cc2)ccc1F`, the growth was 69.4% in the experiment with DU-145 prostate; 3.65% (active) in the experiment with K-562 leukemia; -2.59% (active) in the experiment with MALME-3M melanoma; 56.4% in the experiment with MDA-MB-231 breast; 69.3% in the experiment on RXF 393 renal; 76.6% with SF-268 CNS. Moreover, the growth in the experiment with SF-295 CNS was 75.2%; in the experiment with SF-539 CNS, 73.3%; with UACC-257 melanoma, 3.02% (active); in the experiment on M14 melanoma it was 18.2%.

As to `CCCCOc1ccc(/C(C)=N/Nc2cc(C)nc3ccc(Br)cc23)cc1`, the growth was 96.3% in the experiment on DU-145 prostate; 15.7% with K-562 leukemia; 145% in the experiment on MALME-3M melanoma; 81.3% in the experiment with MDA-MB-231 breast; 94.3% in the experiment with RXF 393 renal; 96.3% in the experiment on SF-268 CNS. Also, the growth is 76.2% in the experiment with SF-295 CNS, 98.7% in the experiment on SF-539 CNS, 114% with UACC-257 melanoma and 104% with M14 melanoma.

In the case of `Cc1cnc(C(=O)Nc2nc3ccc(S(=O)(=O)Nc4ccc(C(C)(C)C)cc4)cc3[nH]2)cn1`, the growth in the experiment with DU-145 prostate was 12.4%; in the experiment on K-562 leukemia it was 11.4%; in the experiment with MALME-3M melanoma, 43.8%; in the experiment on MDA-MB-231 breast, 30.6%; in the experiment on RXF 393 renal, -13.9% (active); in the experiment with SF-268 CNS, 48.1%. For the same compound, the growth in the experiment with SF-295 CNS was 21.9%; in the experiment on SF-539 CNS, -33.6% (active); in the experiment on UACC-257 melanoma, 59.1%; in the experiment with M14 melanoma it was 1.89% (active).

With `O=C(NO)c1ccc(-n2nc(-c3ccccc3)c3ccccc32)cc1`, the growth in the experiment with DU-145 prostate is 38.4%; in the experiment on K-562 leukemia, 37.8%; with MALME-3M melanoma, 57%; in the experiment on MDA-MB-231 breast, 40.3%; in the experiment with RXF 393 renal it was 36.5%; in the experiment with SF-268 CNS it was 54.7%. Further, the growth in the experiment with SF-295 CNS was 80.9%; in the experiment on SF-539 CNS, 49.3%; in the experiment on UACC-257 melanoma it was 78.5%; with M14 melanoma it was 57.2%.

Regarding `COc1cc(NC(C)CCCNC(=O)CCC(=O)NCCCNCCCCCCCCNCCCNC(=O)CCC(=O)NCCCC(C)Nc2cc(OC)cc3cccnc23)c2ncccc2c1` (stereo not given), the growth was 66.7% with DU-145 prostate; 45.1% in the experiment on K-562 leukemia; 40.2% in the experiment on MALME-3M melanoma; 44% with MDA-MB-231 breast; 67.9% in the experiment on RXF 393 renal; 52.2% in the experiment with SF-268 CNS. Besides, the growth with SF-295 CNS was 85.5%; in the experiment with SF-539 CNS, 69%; in the experiment with UACC-257 melanoma, 36.3%; with M14 melanoma it was 84.4%.

As to `CCCCCCCCO/N=C\c1c2c(O)c3c(O)c(C)c4c(c3c1O)C(=O)C(C)(O/C=C\C(OC)C(C)C(OC(C)=O)C(C)C(O)C(C)C(O)C(C)/C=C\C=C(\C)C(=O)N2)O4` (stereo not given), the growth with DU-145 prostate is 32.9%; in the experiment with K-562 leukemia it was 16.7%; with MALME-3M melanoma it was 40.7%; in the experiment on MDA-MB-231 breast, 12.7%; in the experiment with RXF 393 renal, 38.7%; in the experiment with SF-268 CNS, 43.1%. The growth in the experiment on SF-295 CNS is 4.44% (active); with SF-539 CNS, 42.9%; with UACC-257 melanoma it was 8.62% (active); in the experiment on M14 melanoma, 27%.

Consider `CC(=O)c1ccc(NS(=O)(=O)c2cccc(C(=O)Nc3ccc(Br)cc3)c2)cc1`, for which the growth was 94.6% [25 µM] in the experiment with DU-145 prostate; 44.4% [25 µM] in the experiment with K-562 leukemia; 56.2% [25 µM] with MALME-3M melanoma; 94.1% [25 µM] in the experiment on MDA-MB-231 breast; 61.7% [25 µM] in the experiment with RXF 393 renal; 60.8% [25 µM] in the experiment with SF-268 CNS. Also, the growth in the experiment with SF-295 CNS was 23.8% [25 µM]; in the experiment on SF-539 CNS it was 66.5% [25 µM]; with UACC-257 melanoma it was 44.6% [25 µM]; with M14 melanoma, 63.9% [25 µM].

On to `Cn1c2ccccc2c2c3c(c4c5ccccc5n(C)c4c21)C(=O)OC3`, for which the growth in the experiment with DU-145 prostate is 104%; with K-562 leukemia it was 94.2%; in the experiment with MALME-3M melanoma it was 109%; with MDA-MB-231 breast it was 76.2%; in the experiment on RXF 393 renal, 101%; in the experiment on SF-268 CNS it was 91.1%. The growth in the experiment with SF-295 CNS was 107%; in the experiment on SF-539 CNS it was 96.6%; in the experiment on UACC-257 melanoma it was 109%; with M14 melanoma it was 103%.

Turning to `O=C(c1nc2ccccc2[nH]1)C1C(c2ccc(Cl)cc2)C2CC3CCCC[C@H]3N2[C@@]12C(=O)Nc1cc(Cl)ccc12` (stereo not given in full), the growth in the experiment with DU-145 prostate was 62.1%; in the experiment on K-562 leukemia, 29%; in the experiment with MALME-3M melanoma it was 43.9%; in the experiment with MDA-MB-231 breast, 42.6%; in the experiment with RXF 393 renal, 35.7%; in the experiment with SF-268 CNS it was 42.2%. Further, the growth was 32.6% with SF-295 CNS, 60.6% in the experiment on SF-539 CNS, 45.7% in the experiment on UACC-257 melanoma and 34.2% in the experiment with M14 melanoma.

In the case of `O=S(=O)(NCCNc1nccc(-c2c(-c3cccc(O)c3)nc3occn23)n1)c1ccccc1`, the growth in the experiment with DU-145 prostate was 97.7%; in the experiment with K-562 leukemia, 68.4%; in the experiment on MALME-3M melanoma, 2.3% (active); with MDA-MB-231 breast it was 66.5%; with RXF 393 renal it was 90.3%; with SF-268 CNS, 85.3%. In addition, the growth in the experiment with SF-295 CNS was 96.6%; in the experiment with SF-539 CNS, 105%; with UACC-257 melanoma, 17.7%; in the experiment on M14 melanoma it was 29.4%.

In the case of `COc1cc2oc(-c3cccc(C(=O)Nc4ccccc4)c3)cc(=O)c2c(O)c1OC`, the growth in the experiment on DU-145 prostate is 65.6%; in the experiment with K-562 leukemia, 97.1%; with MALME-3M melanoma, 64.5%; in the experiment with MDA-MB-231 breast, 76.3%; in the experiment with RXF 393 renal, 56.5%; in the experiment with SF-268 CNS it was 37%. Moreover, the growth is 70% in the experiment on SF-295 CNS, 19.4% in the experiment on SF-539 CNS, 84.3% with UACC-257 melanoma and 83.7% in the experiment on M14 melanoma.

For `O=C(c1nnc(Nc2ccccc2Br)o1)c1c[nH]c2ccccc12`, the growth is 107% in the experiment on DU-145 prostate; 112% with K-562 leukemia; 105% with MALME-3M melanoma; 88.9% with MDA-MB-231 breast; 125% in the experiment on RXF 393 renal; 105% in the experiment on SF-268 CNS. Moreover, the growth in the experiment on SF-295 CNS is 108%; with SF-539 CNS, 104%; in the experiment on UACC-257 melanoma, 92.6%; with M14 melanoma it was 92.5%.

On to `CN(C)CCn1c2ccc(Br)cc2c2nc3ccccc3nc21`, for which the growth is 27% in the experiment with DU-145 prostate; 12.1% with K-562 leukemia; 51.3% in the experiment on MALME-3M melanoma; 30.3% in the experiment on MDA-MB-231 breast; 39.4% with RXF 393 renal; 43.1% in the experiment with SF-268 CNS. The growth is 26.8% in the experiment on SF-295 CNS, 27.3% in the experiment on SF-539 CNS, 46% with UACC-257 melanoma and 30% with M14 melanoma.
